“And” between values parts separate entries of the source, which are not always exact repeats. Equal values may be shown once. Inconclusive results are not listed. The source made the active and inactive calls. Unless noted, the call rests on the fitted dose curve; in most records, active means well fitted curve in the direction sought with a large enough effect; inconclusive means small, poorly fitted or top-dose-only effect, or another doubt; inactive means no such curve, though single readings can be large; an effect the other way counts as inactive or inconclusive.
How the values were obtained:
[1] = Cell Viability - N2a (AID 540); settings: N2a mouse neuroblastoma cell viability; activity change, negative = cytotoxicity: at 92.2 µM (top of the series);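 further: plate controls were DMSO alone for no effect and tamoxifen control for full effect; nearly all actives have a fitted effect of over 45% in size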
Method in brief: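 Mouse neuroblastoma N2a cells (1500/well) were preincubated 5 hr at 37 °C, then exposed to compounds for 40 hr at 37 °C in complete medium. Viability was read as intracellular ATP by CellTiter-Glo luminescence; AC50 from Hill fits.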

[2] = Cellular Toxicity (caspase-3) BJ (AID 658);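 further: 0% = DMSO basal and 100% = 10 µM staurosporine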
Method in brief: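 Luminescent aminoluciferin-substrate cleavage reports caspase 3/7 activity in normal human BJ fibroblasts after 16 hr compound exposure at 37 °C. Normalized to DMSO (basal) and 10 uM staurosporine (100%); AC50 from Hill fit of concentration-response.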

[3] = target: Glucocorticoid receptor (Homo sapiens) (UniProt P04150); experiment: qHTS assay for small molecule agonists of glucocorticoid receptor signaling (AID 588532; active means well fitted curve in the direction sought with a large enough effect in the signal ratio, with a control signal flat; the % refers to the signal ratio;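 further: 100% = dexamethasone at 0.1 µM and 0% = DMSO only wells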); settings: HeLa MMTV-bla, beta-lactamase ratio, agonist, 18 h; stronger effect = higher value; percent of dexamethasone control, DMSO zero
Sequence of Glucocorticoid receptor (Homo sapiens) (P04150 whole entry, looked up): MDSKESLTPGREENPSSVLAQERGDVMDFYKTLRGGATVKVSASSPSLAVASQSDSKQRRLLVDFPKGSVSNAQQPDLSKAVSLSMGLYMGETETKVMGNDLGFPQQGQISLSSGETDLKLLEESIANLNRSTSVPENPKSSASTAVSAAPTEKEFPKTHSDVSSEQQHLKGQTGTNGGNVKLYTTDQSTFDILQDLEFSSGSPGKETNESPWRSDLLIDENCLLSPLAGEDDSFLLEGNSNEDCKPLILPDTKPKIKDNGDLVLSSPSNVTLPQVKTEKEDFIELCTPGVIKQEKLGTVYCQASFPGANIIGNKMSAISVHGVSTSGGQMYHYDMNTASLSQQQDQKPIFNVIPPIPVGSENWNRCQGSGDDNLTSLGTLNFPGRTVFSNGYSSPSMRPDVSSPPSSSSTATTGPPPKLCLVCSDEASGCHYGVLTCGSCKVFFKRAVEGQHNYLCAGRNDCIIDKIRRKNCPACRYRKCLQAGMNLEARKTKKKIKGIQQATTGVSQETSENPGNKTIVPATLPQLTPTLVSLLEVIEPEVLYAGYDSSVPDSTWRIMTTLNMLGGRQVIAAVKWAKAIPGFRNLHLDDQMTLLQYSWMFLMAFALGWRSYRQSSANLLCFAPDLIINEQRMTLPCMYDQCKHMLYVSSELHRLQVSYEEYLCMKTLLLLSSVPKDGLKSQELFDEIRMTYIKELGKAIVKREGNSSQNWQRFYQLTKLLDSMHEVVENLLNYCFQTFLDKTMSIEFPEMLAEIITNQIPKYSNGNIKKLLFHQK
Method in brief: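 Stimulation of a glucocorticoid response element-driven beta-lactamase gene was measured in HeLa cells. Responses were scaled between DMSO basal and 0.1 uM dexamethasone, then fitted for half-maximal stimulation.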

[4] = target: Glucocorticoid receptor (Homo sapiens) (UniProt P04150); experiment: qHTS assay for small molecule antagonists of glucocorticoid receptor signaling (AID 588533; active means well fitted inhibition curve with a large enough effect in the signal ratio, with a control signal flat, not every such curve was filed as active; the % refers to the signal ratio;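 further: cells stimulated with 2 nM dexamethasone as agonist; on the % scale 0 is the no-effect control and ±100 the full control effect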)
Method in brief: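 Antagonist-mode qHTS: compound titrations added to GRE-bla HeLa cells, then dexamethasone 2 nM final; 18 h, 37 C. CCF4 FRET fluorescence normalized to dexamethasone and DMSO; IC50 from Hill fit.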

[5] = target: Peroxisome proliferator-activated receptor delta (Homo sapiens) (UniProt Q03181); experiment: qHTS assay for small molecule agonists of peroxisome proliferator-activated receptor delta signaling (AID 588534; calls by dose curve;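 further: 0% = DMSO basal wells and 100% = positive control agonist at 10 µM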)
Sequence of Peroxisome proliferator-activated receptor delta (Homo sapiens) (Q03181 whole entry, looked up): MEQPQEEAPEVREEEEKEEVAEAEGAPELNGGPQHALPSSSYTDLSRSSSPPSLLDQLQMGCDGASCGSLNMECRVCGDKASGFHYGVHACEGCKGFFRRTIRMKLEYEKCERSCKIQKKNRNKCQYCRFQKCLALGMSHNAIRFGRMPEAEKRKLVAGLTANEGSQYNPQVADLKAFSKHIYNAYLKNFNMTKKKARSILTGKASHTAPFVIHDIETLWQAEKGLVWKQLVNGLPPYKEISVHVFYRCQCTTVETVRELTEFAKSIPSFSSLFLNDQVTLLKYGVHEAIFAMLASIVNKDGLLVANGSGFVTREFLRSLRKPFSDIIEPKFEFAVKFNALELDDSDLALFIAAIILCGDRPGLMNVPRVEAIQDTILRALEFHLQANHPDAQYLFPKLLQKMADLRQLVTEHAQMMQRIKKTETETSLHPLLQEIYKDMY
Method in brief: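 Cell-based beta-lactamase reporter assay run in agonist mode: cells seeded and incubated 5 hrs at 37 C, compounds added and incubated 18 hrs at 37 C. CCF4 dye fluorescence read after 2 hrs at RT; EC50 and efficacy from Hill fits.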

[6] = qHTS assay for small molecule antagonists of peroxisome proliferator-activated receptor delta signaling (AID 588535; active means well fitted inhibition curve with a large enough effect in the signal ratio, with a control signal flat, not every such curve was filed as active; the % refers to the signal ratio;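 on max response: cells co-treated with a PPAR-delta agonist as stimulator during compound exposure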); settings: HEK293T PPARd-UAS-bla, beta-lactamase FRET ratio, 18 h; 460 nm channel
Method in brief: (§1)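 GeneBLAzer PPAR-delta-UAS-bla HEK293T cells in medium with 2% charcoal/dextran FBS were preincubated 5 hrs at 37 C, then given compounds, incubated 18 hrs at 37 C, and read by CCF4 beta-lactamase fluorescence; IC50 from Hill fits.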

[7] = target: Peroxisome proliferator-activated receptor delta (Homo sapiens) (UniProt Q03181); experiment: as above
Method in brief: as §1

[8] = target: Vitamin D3 receptor (Homo sapiens) (UniProt P11473); experiment: qHTS assay for small molecule antagonists of vitamin D receptor signaling (AID 588541; calls by dose curve;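 further: receptor activated by calcitriol during compound treatment; on the % scale 0 is the no-effect control and ±100 the full control effect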)
Sequence of Vitamin D3 receptor (Homo sapiens) (P11473 whole entry, looked up): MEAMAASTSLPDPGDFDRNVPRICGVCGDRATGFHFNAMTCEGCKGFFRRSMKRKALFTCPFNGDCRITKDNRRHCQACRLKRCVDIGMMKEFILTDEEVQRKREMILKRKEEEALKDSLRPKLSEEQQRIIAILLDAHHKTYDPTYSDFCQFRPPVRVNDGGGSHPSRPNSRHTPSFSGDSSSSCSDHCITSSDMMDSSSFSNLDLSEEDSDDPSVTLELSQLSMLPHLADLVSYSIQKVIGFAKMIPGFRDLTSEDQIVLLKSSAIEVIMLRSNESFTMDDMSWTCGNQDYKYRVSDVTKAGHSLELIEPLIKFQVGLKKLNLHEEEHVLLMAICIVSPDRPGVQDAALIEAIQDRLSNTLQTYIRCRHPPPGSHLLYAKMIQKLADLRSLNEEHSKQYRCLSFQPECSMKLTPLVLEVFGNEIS
Method in brief: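 VDR-UAS-bla HEK293T cells (2000/well, 2% charcoal-stripped FBS) were treated with titrated compounds plus 1-alpha,25-dihydroxyvitamin D3 (50 nM or 3 nM final) for 16 h at 37 C. CCF4 beta-lactamase fluorescence was read; Hill fits gave IC50.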

[9] = target: Voltage-gated inwardly rectifying potassium channel KCNH2 (Homo sapiens) (UniProt Q12809); experiment: qHTS Assay for Small Molecule Inhibitors of the Human hERG Channel Activity (AID 588834);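 further: lower thallium flux fluorescence means stronger hERG block; nearly all actives have a fitted effect of over 50% in size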; further: potency means the concentration at half of the fitted maximal effect
Sequence of Voltage-gated inwardly rectifying potassium channel KCNH2 (Homo sapiens) (Q12809 whole entry, looked up): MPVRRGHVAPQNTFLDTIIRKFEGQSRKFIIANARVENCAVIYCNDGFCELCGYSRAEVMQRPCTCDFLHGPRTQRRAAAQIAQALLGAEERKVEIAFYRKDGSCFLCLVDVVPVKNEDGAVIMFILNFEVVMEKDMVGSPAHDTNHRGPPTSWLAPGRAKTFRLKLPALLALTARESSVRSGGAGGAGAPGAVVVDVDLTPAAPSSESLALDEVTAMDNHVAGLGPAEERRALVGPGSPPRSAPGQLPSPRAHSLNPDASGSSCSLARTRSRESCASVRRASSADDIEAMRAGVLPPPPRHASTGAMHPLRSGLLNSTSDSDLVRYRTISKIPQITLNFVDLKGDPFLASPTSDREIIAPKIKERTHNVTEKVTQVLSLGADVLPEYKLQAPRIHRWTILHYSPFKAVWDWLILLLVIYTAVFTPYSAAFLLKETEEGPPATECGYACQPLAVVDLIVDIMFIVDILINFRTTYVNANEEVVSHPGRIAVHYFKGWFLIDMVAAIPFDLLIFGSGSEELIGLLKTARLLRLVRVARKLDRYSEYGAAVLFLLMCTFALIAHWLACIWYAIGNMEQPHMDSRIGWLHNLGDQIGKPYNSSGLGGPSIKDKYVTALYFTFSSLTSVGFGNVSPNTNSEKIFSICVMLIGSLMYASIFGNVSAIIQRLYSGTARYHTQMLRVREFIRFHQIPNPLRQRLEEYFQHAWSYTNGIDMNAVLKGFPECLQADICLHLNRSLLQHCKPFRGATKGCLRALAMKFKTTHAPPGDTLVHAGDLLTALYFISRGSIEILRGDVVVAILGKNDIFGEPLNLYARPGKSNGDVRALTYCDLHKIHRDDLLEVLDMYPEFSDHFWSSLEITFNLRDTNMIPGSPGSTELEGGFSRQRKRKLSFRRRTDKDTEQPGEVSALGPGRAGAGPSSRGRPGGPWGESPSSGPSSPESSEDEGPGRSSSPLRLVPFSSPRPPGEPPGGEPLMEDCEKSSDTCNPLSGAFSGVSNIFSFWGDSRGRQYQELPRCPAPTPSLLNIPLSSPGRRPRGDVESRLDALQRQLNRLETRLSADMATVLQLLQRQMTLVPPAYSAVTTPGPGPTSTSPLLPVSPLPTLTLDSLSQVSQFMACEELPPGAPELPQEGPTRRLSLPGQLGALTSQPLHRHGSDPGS
Method in brief: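 Blockade is seen as reduced FluxOR thallium-flux fluorescence in U2OS cells expressing hERG from a BacMam construct, in Opti-MEM with 2% FCS. Concentration-response data fitted to the Hill equation for AC50.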

[10] = qHTS assay for small molecule agonists of the antioxidant response element (ARE) signaling pathway (AID 651741; active means well fitted activation curve with a large enough effect in the signal ratio; the % refers to the signal ratio; further: potency means the concentration at half of the fitted maximal effect; on activation: % of control where 0% means no effect)
Method in brief: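 ARE-bla HepG2 cells (beta-lactamase reporter under ARE control) were plated at 2,000 cells/well, preincubated 5 h at 37 C/5% CO2, then treated with DMSO-dissolved compounds for 16 h at 37 C; LiveBLAzer B/G FRET substrate added, fluorescence read after 2 h at room temperature.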

[11] = qHTS assay for small molecule activators of the p53 signaling pathway (AID 651743; active means well fitted activation curve with a large enough effect in the signal ratio, not every such curve was filed as active; the % refers to the signal ratio; further: % of control where 0% means no effect); settings: HCT-116 p53RE-bla, beta-lactamase FRET ratio, 16 h; activation: stronger effect = higher value
Method in brief: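 p53RE-bla HCT-116 cells with a stably integrated beta-lactamase reporter under p53 response elements were plated, rested 5 hours at 37 C/5% CO2, then exposed to compounds in DMSO for 16 hours at 37 C. LiveBLAzer B/G FRET substrate was read after 2 hours at room temperature.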

[12] = qHTS assay for small molecule activators of the nuclear factor-kappa B (NF-kB) signaling pathway (AID 651749; active means well fitted activation curve with a large enough effect in the signal ratio; the % refers to the signal ratio; further: % of control where 0% means no effect); settings: NF-kB-bla ME-180 cells, beta-lactamase FRET ratio, 16 h; stronger effect = higher value
Method in brief: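 ME-180 cells stably carrying a beta-lactamase reporter under an NF-kB response element were exposed to compound or DMSO vehicle for 16 hr at 37C, 5% CO2. Pathway activation was read by FRET, since reporter expression disrupts FRET.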

[13] = qHTS assay for small molecule disruptors of the mitochondrial membrane potential - 1 hr assay (AID 651754; calls by dose curve; further: on the % scale 0 is the no-effect control and ±100 the full control effect; nearly all actives have a fitted effect of over 35% in size)
Method in brief: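 HepG2 cells, attached overnight at 37C, were exposed to compound or DMSO vehicle for 1 hr at 37C, 5% CO2, then stained with Mito-MPS dye for 30 min. Red aggregate versus green monomer fluorescence reports membrane potential.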

[14] = qHTS assay for environmental chemicals that activate the Aryl hydrocarbon Receptor (AhR) signaling pathway (AID 651777); settings: 1A2-DRE human hepatoma cells, luciferase, 24 h; activation: stronger effect = higher value; further: % of control where 0% means no effect; nearly all actives have a fitted effect of over 15% in size
Method in brief: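 Following a 24 hr incubation with test chemicals at 37 C and 5% CO2, 1A2-DRE human hepatoma cells received One-Glo reagent; after 30 min at room temperature, luciferase output reflected CYP1A2 induction via AhR.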

[15] = target: Nuclear receptor ROR-gamma (Homo sapiens) (UniProt P51449); experiment: qHTS assay for small molecule antagonists of the retinoid-related orphan receptor gamma (ROR-gamma) signaling pathway (AID 651802); further: on the % scale 0 is the no-effect control and ±100 the full control effect; nearly all actives have a fitted effect of over 60% in size
Sequence of Nuclear receptor ROR-gamma (Homo sapiens) (P51449 whole entry, looked up): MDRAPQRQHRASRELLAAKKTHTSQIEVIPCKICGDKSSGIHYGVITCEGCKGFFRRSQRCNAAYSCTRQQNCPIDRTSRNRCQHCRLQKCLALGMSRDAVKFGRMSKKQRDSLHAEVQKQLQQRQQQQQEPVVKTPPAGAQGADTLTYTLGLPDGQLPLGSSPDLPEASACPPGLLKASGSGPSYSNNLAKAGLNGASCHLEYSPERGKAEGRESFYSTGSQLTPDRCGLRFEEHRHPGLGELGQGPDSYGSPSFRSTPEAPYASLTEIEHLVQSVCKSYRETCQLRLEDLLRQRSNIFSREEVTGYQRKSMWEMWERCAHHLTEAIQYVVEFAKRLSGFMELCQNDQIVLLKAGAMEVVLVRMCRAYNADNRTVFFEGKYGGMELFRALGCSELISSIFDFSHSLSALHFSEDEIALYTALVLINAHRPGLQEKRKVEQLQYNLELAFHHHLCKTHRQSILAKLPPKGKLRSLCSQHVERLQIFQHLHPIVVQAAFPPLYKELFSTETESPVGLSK
Method in brief: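 CHO cells carrying TET-inducible ROR-gamma and an ROR response element–luciferase reporter were exposed to compound, then induced with doxycycline. After 16hr at 37C, luminescence was read; lower signal indicates antagonism.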

[16] = qHTS assay for small molecule antagonists of the retinoid-related orphan receptor gamma (ROR-gamma) signaling pathway - cell viability counter screen (AID 720652; active means well fitted curve in the direction sought with a large enough effect in the repeat runs; an effect the other way counts as inactive or inconclusive;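 further: compound exposure lasted 16 hr before ATP read; on the % scale 0 is the no-effect control and ±100 the full control effect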)
Method in brief: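 Counter screen in CHO cells carrying TET-inducible ROR-gamma and an ROR response element-luciferase reporter; cells plated 5 hr, compound pinned, doxycycline added, then 16 hr at 37 C. Viability read as intracellular ATP by CellTiter-Glo luminescence.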

[17] = target: Cytochrome P450 3A4 (Homo sapiens) (UniProt P08684); experiment: qHTS Assay for Inhibitors and Substrates of Cytochrome P450 3A4 (AID 884); further: on the % scale 0 is the no-effect control and ±100 the full control effect; nearly all actives have a fitted effect of over 50% in size
Sequence of Cytochrome P450 3A4 (Homo sapiens) (P08684 whole entry, looked up): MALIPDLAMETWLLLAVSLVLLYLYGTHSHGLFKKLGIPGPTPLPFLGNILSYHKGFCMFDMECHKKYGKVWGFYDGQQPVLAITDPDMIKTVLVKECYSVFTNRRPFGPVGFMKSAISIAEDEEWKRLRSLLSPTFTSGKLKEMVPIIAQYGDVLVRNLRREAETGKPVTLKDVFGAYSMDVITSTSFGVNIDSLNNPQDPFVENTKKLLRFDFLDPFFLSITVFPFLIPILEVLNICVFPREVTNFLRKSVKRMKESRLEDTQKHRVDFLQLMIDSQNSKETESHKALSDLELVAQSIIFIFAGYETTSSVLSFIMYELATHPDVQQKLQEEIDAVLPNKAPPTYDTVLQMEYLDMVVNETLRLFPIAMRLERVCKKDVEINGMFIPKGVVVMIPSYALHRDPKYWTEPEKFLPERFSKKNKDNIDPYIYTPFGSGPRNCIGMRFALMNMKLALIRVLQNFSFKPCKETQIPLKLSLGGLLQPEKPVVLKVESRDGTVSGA
Method in brief: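 20 nM human CYP3A4 with 25 uM Luciferin-PPXE (at KM) in 200 mM KPO4, preincubated 10 min with compound; NADPH regeneration started a 60 min RT reaction. Luciferin detected by luminescence, normalized to 57 uM ketoconazole as full inhibition.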

[18] = target: Estrogen receptor (Homo sapiens) (UniProt P03372); experiment: qHTS assay for small molecule antagonists of estrogen receptor alpha signaling (AID 588513; active means well fitted curve in the direction sought with a large enough effect in the signal ratio, with a control signal flat, not every such curve was filed as active; the % refers to the signal ratio; further: on the % scale 0 is the no-effect control and ±100 the full control effect)
Sequence of Estrogen receptor (Homo sapiens) (P03372 whole entry, looked up): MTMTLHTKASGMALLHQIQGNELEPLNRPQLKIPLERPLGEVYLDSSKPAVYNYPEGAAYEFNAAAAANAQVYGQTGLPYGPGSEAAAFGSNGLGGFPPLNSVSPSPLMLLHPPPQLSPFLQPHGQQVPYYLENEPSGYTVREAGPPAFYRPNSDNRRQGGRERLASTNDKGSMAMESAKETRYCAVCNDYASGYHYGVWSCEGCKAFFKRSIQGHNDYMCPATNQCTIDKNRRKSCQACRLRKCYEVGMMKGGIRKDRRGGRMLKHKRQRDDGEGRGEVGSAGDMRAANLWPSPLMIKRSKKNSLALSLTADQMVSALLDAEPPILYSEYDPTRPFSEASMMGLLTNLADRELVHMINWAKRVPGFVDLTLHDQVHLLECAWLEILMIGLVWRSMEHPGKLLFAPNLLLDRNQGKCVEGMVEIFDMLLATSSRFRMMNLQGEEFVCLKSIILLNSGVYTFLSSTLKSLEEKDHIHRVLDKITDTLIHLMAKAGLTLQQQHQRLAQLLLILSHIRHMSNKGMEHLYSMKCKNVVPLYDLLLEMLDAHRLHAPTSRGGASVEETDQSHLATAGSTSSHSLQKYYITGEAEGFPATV
Method in brief: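 Antagonist-mode qHTS in ER-alpha-UAS-bla HEK 293 cells: compound titration, 0.5nM estradiol for 18 h, CCF4 fluorescence, Hill-derived IC50.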

[19] = target: Estrogen receptor (Homo sapiens) (UniProt P03372); experiment: qHTS assay for small molecule agonists of estrogen receptor alpha signaling (AID 588514; calls by dose curve;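 further: 0% = vehicle only and 100% = reference agonist; nearly all actives have a fitted effect of over 70% in size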)
Method in brief: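 ER-alpha-UAS-bla GripTite HEK 293 cells in medium with 2% charcoal/dextran-treated FBS were treated with compound titrations at 37 C for 18 hrs; beta-lactamase reporter read by CCF4 fluorescence after 2 hrs at RT.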

[20] = target: Peroxisome proliferator-activated receptor gamma (Homo sapiens) (UniProt P37231); experiment: qHTS assay for small molecule antagonists of peroxisome proliferator-activated receptor gamma signaling (AID 588537; active means well fitted inhibition curve with a large enough effect in the signal ratio, with a control signal flat, not every such curve was filed as active; the % refers to the signal ratio;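 further: reporter cells co-stimulated with 50 nM rosiglitazone agonist during compound treatment; % of control where 0% means no effect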)
Sequence of Peroxisome proliferator-activated receptor gamma (Homo sapiens) (P37231 whole entry, looked up): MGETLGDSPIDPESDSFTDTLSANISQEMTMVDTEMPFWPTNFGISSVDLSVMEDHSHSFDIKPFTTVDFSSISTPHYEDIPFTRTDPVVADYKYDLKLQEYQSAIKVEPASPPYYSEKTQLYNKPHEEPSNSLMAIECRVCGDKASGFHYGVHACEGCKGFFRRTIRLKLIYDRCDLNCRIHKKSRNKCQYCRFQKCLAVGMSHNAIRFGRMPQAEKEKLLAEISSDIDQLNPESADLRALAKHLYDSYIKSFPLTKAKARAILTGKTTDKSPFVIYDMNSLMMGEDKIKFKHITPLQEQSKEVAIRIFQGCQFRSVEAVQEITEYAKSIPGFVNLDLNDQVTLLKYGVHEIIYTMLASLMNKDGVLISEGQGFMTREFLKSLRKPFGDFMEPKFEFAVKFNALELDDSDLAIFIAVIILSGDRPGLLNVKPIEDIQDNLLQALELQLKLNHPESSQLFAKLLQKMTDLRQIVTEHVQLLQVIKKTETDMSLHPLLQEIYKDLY
Method in brief: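 PPAR-gamma-UAS-bla HEK293 cells (3000/well, 1% charcoal/dextran-stripped FBS) were preincubated 6-6.5 h at 37 C, given titrated compounds, then stimulated with 50 nM rosiglitazone for 16 h. Beta-lactamase activity was read with CCF4 dye; IC50 came from Hill fits.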

CC(C)(OOC(C)(C)c1ccccc1)c1ccccc1
active: Potency [9] 15.8 µM
inactive: Potency [1] | outcome [2] | activation [3] -3.95% and 1.36% | outcome [4] | outcome [5] | outcome [7] | outcome [8] | Potency [10] | activation [11] -3.14% and -2.07% | activation [12] 0.182% and -0.836% | Potency [13] | activation [14] -0.821% and 0.322% | Potency [15] | Potency [16]
42.8% and 13.3%: max response [6]

O=[N+]([O-])CCO
inactive: Potency [1] | outcome [2] | Potency [17] | Potency [18] | Potency [19] | activation [3] -6.62% | outcome [4] | Potency [9] | activation [12] -0.859% | activation [14] -2.02%

Nc1ccc(Cl)c(Cl)c1
inactive: Potency [1] | outcome [2] | outcome [7] | outcome [8] | Potency [9] | activation [11] 0.678% | activation [12] 0.145% | Potency [13]
-10.6%: max response [6]

c1ccc(N=NNc2ccccc2)cc1
active: Potency [9] 39.8 µM | Potency [10] 26.6 µM and 9.69 µM
-9.27% and 22.4%: max response [6]
inactive: Potency [1] | outcome [2] | Potency [18] | Potency [19] | outcome [8] | activation [11] -4.25% and -0.499% | Potency [15] | Potency [16]

CCBr
13.3%: max response [6]
inactive: Potency [1] | outcome [2] | Potency [17] | Potency [18] | Potency [19] | activation [3] 4.52% | outcome [4] | outcome [7] | outcome [8] | Potency [9] | Potency [10] | activation [11] 1.32% | activation [12] -0.926% | Potency [15] | Potency [16]

CC(C)CON=O
-5.59%: max response [6]
inactive: Potency [17] | Potency [18] | Potency [19] | activation [3] 2.25% | outcome [4] | outcome [5] | outcome [7] | outcome [8] | Potency [13] | activation [14] 1.53%

CCCCC(=O)Cl
inactive: Potency [1] | outcome [2] | Potency [17] | outcome [4] | outcome [5] | outcome [7] | outcome [8] | Potency [9] | activation [11] 1.32% | activation [12] -1.31% | Potency [13] | Potency [16]
20%: max response [6]

O=C(O)CCl
inactive: Potency [1] | outcome [2] | Potency [17] | activation [3] 1.7% | Potency [20] | Potency [9] | Potency [15]
active: Potency [10] 42.2 µM

N#CCBr
inactive: Potency [1] | outcome [2] | Potency [17] | Potency [18] | Potency [19] | activation [3] -5.38% | Potency [9] | activation [12] 0.342% | Potency [13] | activation [14] 13.7% | Potency [15]
active: Potency [10] 16.8 µM

Reference: PubChem BioAssay (NCATS)
